In PubChem BioAssay (Tox21):
Values joined by “and” are separate entries in the source; they are usually repeats but may differ in a detail not shown here. Identical values can stand only once. Records with an inconclusive call do not appear. Where a call stands in place of a potency, no number is given. Unmarked numbers belong to inactive results. Active and inactive are the calls of the source. Calls come from the whole dose curve; as a rule, active = well fitted cell-killing curve with a large enough effect in the repeat runs; inconclusive = weak or mixed curves, or effect the other way; inactive = no such curve, though single readings can be large or run the other way.

Test: qHTS assay for identifying genotoxic compounds that show differential cytotoxicity against isogenic chicken DT40 cell lines with known DNA damage response pathways - wild type cell line (AID 743012); note: nearly all actives have a fitted effect of over 60% in size
Conditions: DT40 wild type chicken cells viability, CellTiter-Glo, 40 h; series mostly up to 68.4 µM
Excerpt: U.S. Tox21 Program National Center for Advancing Translational Sciences [NCATS] NIH Chemical Genomics Center [NCGC] U.S. Environmental Protection Agency [EPA] National Institutes of Environmental Health Sciences [NIEHS] National Toxicology Program [NTP] U.S. Food and Drug Administration [FDA] Tox21 Assay Overview: DNA repair pathways play a critical role in cellular homeostasis by repairing DNA damage induced by endogenous processes and xenobiotics. Isogenic chicken DT40 cell lines deficient in different DNA repair pathways can be used to identify genotoxic compounds and aid in characterizing the nature of the DNA damage induced. Two DNA repair-deficient cell lines with disrupted genes, Rad54/Ku70 or Rev3, were used to screen the Tox21 10K compound library. Possible genotoxicity was based on the presence of a significant increase in cytotoxicity in one or more of the DNA repair-deficient cell lines compared to that observed in the parental DNA repair-proficient cell line. CellTiter Glo viability assay (Promega, Madison, WI) was used to measure cell viability in these cells after compound treatment. This assay includes the data from the wild type cell line.
Tox21 Assay Protocol Summary: 300 DT40 wild type cells in 5 uL/well were dispensed into white, solid-bottom 1536-well plates using a Multidrop Combi (ThermoFisher Scientific, Waltham, MA) dispenser. After the assay plates were incubated at 37 C/5% CO2 for approximately 0.5 hour, 23 nL of compounds dissolved in DMSO, positive controls or DMSO only was transferred into the assay plate by a pintool work station (Kalypsys, San Diego, CA). The assay plates were incubated at 37 C/5% CO2 for 40 hours. After 5 uL per well of CellTiter-Glo reagent was added into each well of the assay plates, the plates were incubated for 30 min at room temperature and the luminescence intensity of the plates was measured using a ViewLux (PerkinElmer, Shelton, CT) plate reader.
Potency is the fitted concentration of half-maximal effect.

Structure (SMILES)	Potency	activity change, negative = cytotoxicity
O=S(=O)(O)c1ccccc1O	inactive	–
COc1cc(O)cc(O)c1	inactive	–
CCC(C)(C)C1CCC(OC)CC1 (stereo not given)	inactive	–
CN(C)CCOC(c1ccc(Cl)cc1)c1ccccn1 (stereo not given)	inactive	–
Nc1nc(F)nc2c1ncn2[C@@H]1O[C@H](CO)[C@@H](O)[C@@H]1O	841 nM (active) and 1.68 µM (active)	–
O=C(O)Cc1cc(I)c(Oc2cc(I)c(O)c(I)c2)c(I)c1	inactive	–
COCCOC(=O)CC#N	inactive	–
CCCCCCCCCCCl	inactive	–
C1COCCO1	inactive	–
C=C[Si](OC)(OC)OC	inactive	–
CCO[Si](C)(OCC)OCC	inactive	–
CC(C)[C@H](N)C(=O)OCCOCn1cnc2c(=O)[nH]c(N)nc21	11.9 µM (active)	–
CCCc1ccc(N)cc1	inactive	–
CO[Si](CCCNCCC[Si](OC)(OC)OC)(OC)OC	inactive	–
C[C@H](O)C(=O)Nc1c(I)c(C(=O)NC(CO)CO)c(I)c(C(=O)NC(CO)CO)c1I	inactive	–
CCC(=O)c1cccc(Cl)c1	inactive	–
OC1OC[C@@H](O)[C@H](O)[C@H]1O (stereo not given in full)	inactive	–
CC/C=C\C#N	inactive	–
CC(=O)OC(C)(C)C	inactive	–
C=C(C)[C@@H]1CCC2=CC(=O)C[C@@H](C)[C@]2(C)C1	inactive	–

Structure (SMILES)	Potency	activity change, negative = cytotoxicity
CC(C)c1cccc(O)c1	inactive	–
CCCCC1CCCCC(=O)O1 (stereo not given)	inactive	–
Cc1nc(-c2ccc(OCC(C)C)c(C#N)c2)sc1C(=O)O	inactive	–
CCCCCCCCCCC1CO1 (stereo not given)	61.1 µM (active)	–
O=C(O)c1ccccc1-c1ccc(C(F)(F)F)cc1	inactive	–
c1ccc(CCCc2ccccn2)cc1	inactive	–
O=C(O)c1ccc[n+]([O-])c1	inactive	–
CNc1ncnc2nc[nH]c12	inactive	–
CN1[C@@H]2CC[C@H]1CC(NC(=O)n1c(=O)[nH]c3ccccc31)C2 (stereo not given in full)	inactive	–
COc1cc(CCC(C)=O)ccc1O	inactive	–
Oc1cc(O)c2c(c1)O[C@H](c1ccc(O)c(O)c1)[C@H](O)C2	inactive	–
NC(=S)Nc1cccc2ccccc12	–	28.7% [at 8.52 µM]
CC(=O)c1ccc(C)cc1	inactive	–
Cn1cnc2c(=O)[nH]c(N)nc21	inactive	–
OCc1ccccn1	inactive	–
CC(C)(O)Cc1ccccc1	inactive	–
CC1=CC(=O)CCC1	inactive	–
Cc1nccn1CC1CCc2c(c3ccccc3n2C)C1=O (stereo not given)	inactive	–
COc1cccc(Br)c1	inactive	–
CCO[Si](CCCN=C=O)(OCC)OCC	inactive	–
